Results as given in PubChem BioAssay AID449762 (Southern Research Specialized Biocontainment Screening …, 2010).
Screen size: about 330,000 compounds; about 1,900 (0.58%) were called active. About 4% were inconclusive and are not listed. Not all results are given here. Results with a measured potency or affinity are listed apart. A number with no mark means an inactive call. Cut-off read from the data, not from the text of the source: inconclusive = inhibition above about 70% without an active follow-up result; inactive = below that.

Assay: M. tuberculosis growth inhibition, HTS (AID 449762);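 note: bacterial growth assessed after seven days of incubation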
Settings: M. tuberculosis H37Rv growth inhibition, 7H9 media; at 25 µM; stronger effect = higher value

Row | SMILES | inhibition [%]
1 | COc1ccc(C(=O)c2c(-c3ccc(OC)cc3)oc3ccc(-c4ccc(OC)nc4)cc23)cc1 | 64.6
2 | CCCC12CN3CC(CCC)(CN(C1)C3c1ccco1)C2=O (configuration not stated) | -6.51
3 | CCCC12CN3CC(C)(CN(C1)C3c1ccco1)C2=O (configuration not stated) | -1.36
4 | CN(C)CCN(Cc1ccco1)C(=O)c1oc2ccccc2c1NC(=O)COc1ccccc1 | 13.6
5 | Cc1ccccc1C(=O)Nc1c(C(=O)N(CCN(C)C)Cc2ccco2)oc2ccccc12 | 13.6
6 | CN(C(=O)CSc1nnc(-c2ccncc2)n1-c1ccccc1)C1CCS(=O)(=O)C1 (configuration not stated) | -8.96
7 | O=C(NC1CCCCCC1)c1cccc(COCC(F)(F)F)c1 | -0.72
8 | C/C(=N\NC(=S)NCc1ccccc1)c1ccccc1F | -2.93
9 | C/C(=N\NC(=S)NCCc1ccccc1)c1ccc(O)cc1O | 3.81
10 | Cc1noc(C)c1S(=O)(=O)Nc1ccc(C(=O)N2CCC(C)CC2)cc1 | 8.59
11 | Cc1ccc(N2CC(C(=O)N3CCC(C(=O)Nc4nnc(C(C)(C)C)s4)CC3)CC2=O)cc1 (configuration not stated) | 4.69
12 | OCC1(Cc2ccc(Cl)cc2)CCN(CCCc2ccccc2)CC1 | 39.2
13 | COc1cnc(-c2ccccn2)nc1Oc1ccc(Cl)cc1 | 2.17
14 | COc1cnc(-c2ccccc2)nc1Oc1ccc(Cl)cc1C | 3.24
15 | Cc1cc(C)cc(OCC(=O)N2Cc3ccccc3CC2C(=O)O)c1 (configuration not stated) | 10.5
16 | CC(CC(=O)Nc1ccc(-c2ccno2)cc1)n1cccn1 (configuration not stated) | 21.4
17 | Cc1ccc(CNC(=O)COC(=O)c2cc(=O)[nH]c3ccccc23)cc1 | 6.93
18 | N#Cc1ccccc1/C=N/Nc1nc(-c2ccccc2)c2cc(Br)ccc2n1 | 6.43
19 | N#Cc1ccccc1/C=N/Nc1nc(-c2ccccc2)c2cc(Cl)ccc2n1 | -2.26
20 | COCCNC(=S)Nc1ccc2nc(N3CCOCC3)cc(C)c2c1 | -5.25
21 | O=C(COC(=O)CNC(=O)c1ccc(Cl)c([N+](=O)[O-])c1)NCC1CCCO1 (configuration not stated) | -15.8
22 | Cc1cc(NCCC(C)C)n2nc(C)c(-c3ccccc3)c2n1 | 67.4
23 | Cc1nn2c(N3CCCC3)cc(C(C)C)nc2c1-c1ccccc1 | 2.45

Row | SMILES | inhibition [%]
24 | CCS(=O)(=O)Nc1ccc(C2=NN(C(=O)c3ccco3)C(c3cccc(F)c3)C2)cc1 (configuration not stated) | 23.2
25 | COc1ccc(COC(=O)Nc2cc3c(C(F)(F)F)nn(C)c3s2)cc1 | -0.32
26 | Cn1nc(C(F)(F)F)c2cc(NC(=O)OCc3ccc(F)cc3)sc21 | 10.2
27 | CC1CCC(NC(=O)c2ccc(NS(=O)(=O)c3ccc4[nH]c(=O)[nH]c4c3)cc2)CC1 (configuration not stated) | -6.1
28 | CC1(c2nnc(-c3ccccc3)o2)CC(c2ccc([N+](=O)[O-])cc2)=NO1 (configuration not stated) | -0.65
29 | COC(=O)c1ccc(NC(=O)c2ccc[n+]([O-])c2)cc1 | -4.13
30 | c1ccc2nc3c(nc2c1)OCC1CCCCN31 (configuration not stated) | 3.14
31 | CC1(C(=O)N(CC(=O)NC2CCCC2)Cc2ccc(Cl)cc2)CC(=O)N=C2C=CC=CN21 (configuration not stated) | -2.69
32 | Cc1ccccc1NC(=O)NC(N)=O | -2.65
33 | CCN(CC)CCOC(=O)c1ccc(N/C=C(/C#N)c2nc(-c3cc4ccccc4oc3=O)cs2)cc1 | 9.42
34 | Cc1ccc(-c2csc(/C(C#N)=C/Nc3ccc4c(c3)OCCO4)n2)cc1 | 7
35 | Cc1cc(CN(C)C(=O)c2ccc3nc(Cc4ccccc4F)oc3c2)n[nH]1 | -6.04
36 | Cc1cccc(C(=O)OCC(=O)N(C)CC(=O)Nc2ccc(Cl)c(C(F)(F)F)c2)c1 | 1.53
37 | Cc1ccc(-c2cc(C(=O)N3CCOCC3)no2)cc1 | 6.22
38 | O=C(O)c1cccnc1Nc1cccc(C(F)(F)F)c1 | -0.01
39 | CNC(=O)c1cccnc1Nc1cccc(C(F)(F)F)c1 | -4.06
40 | Cc1ccc(C(=O)N(CC(=O)NC2CCCC2)c2cccc(F)c2)s1 | 9.2
41 | CN(C)CCCNC(=O)c1ccc(-c2cc(O)c3ncccc3c2)cc1 | 3.92
42 | CN1CCN(c2cc(-c3cc(O)c4ncccc4c3)ccn2)CC1 | 28.5
43 | CC1(c2cccc(Br)c2)NC(=O)N(CC(=O)NC2CCCCC2)C1=O (configuration not stated) | 3
44 | CCCCN1C(=O)c2ccc(C(=O)OCC(=O)NCCc3ccc(S(N)(=O)=O)cc3)cc2C1=O | -4.61
45 | O=C(NCC(c1cccs1)N1CCOCC1)c1ccc([N+](=O)[O-])cc1 (configuration not stated) | 2.63
46 | O=C(NCC(c1cccs1)N1CCOCC1)c1cccc([N+](=O)[O-])c1 (configuration not stated) | -5.61

Row | SMILES | inhibition [%]
47 | CCOc1ccc(NC(=O)CN(C)C(=O)Cc2ccsc2)cc1OCC | -3.21
48 | CCOC(=O)Cn1cnc2c(nnn2-c2ccc(OC)cc2)c1=O | -2.34
49 | CCOc1cc(/C=C2\N=C(C)OC2=O)cc(Cl)c1OCC(=O)OC | -3.74
50 | O=C(C1CCCN1S(=O)(=O)c1cccc2nsnc12)N1CCCCCC1 (configuration not stated) | 2.56
51 | Cc1nnc(SCC(=O)NCc2ccc(F)cc2)[nH]c1=O | 0.54
52 | O=S(Cc1ccc(Br)cc1)Cc1nnc(SCc2c(Cl)cccc2Cl)n1-c1ccccc1 (configuration not stated) | -2.91
53 | O=S(Cc1ccc(Br)cc1)Cc1nnc(SCc2ccc(Br)cc2)n1-c1ccccc1 (configuration not stated) | 57
54 | CCOC(=O)c1ccc(S(=O)(=O)NNC(=O)Cc2csc(C)n2)cc1 | 1.7
55 | CCOc1ccc(CCNC(=O)c2cccc(S(=O)(=O)N3CC(C)OC(C)C3)c2)cc1OCC (configuration not stated) | 2.57
56 | CC(=O)Nc1ccc(N2CCN(c3ccc(C(F)(F)F)cn3)CC2)nc1 | 17.9
57 | CC(C)(C)C(=O)Nc1ccc(N2CCN(c3ccc(C(F)(F)F)cn3)CC2)nc1 | -0.97
58 | c1ccc(OCCCCn2cnc3ccccc32)cc1 | 4.06
59 | c1ccc2c(c1)ncn2CCCOc1ccc2c(c1)CCC2 | 68.5
60 | O=C(O)CCCC(=O)N1N=C(c2ccccc2)CC1c1ccc2nccnc2c1 (configuration not stated) | 0.01
61 | O=C(N/C(=C\c1cccc([N+](=O)[O-])c1)C(=O)N1CCCCC1)c1cccs1 | -1.22
62 | COCC(=O)NC(c1ccccc1)c1ccccc1 | 1.57
63 | CCN1CCN(C(c2ccc(OC)cc2)C(O)C(=O)c2c[nH]c3ccccc23)CC1 (configuration not stated) | 1.81
64 | O=C(c1c[nH]c2ccccc12)C(O)C(c1ccccc1)N1CCOCC1 (configuration not stated) | -0.62
65 | CCOc1ccccc1C(C(=O)NC1CCCCC1)N(C(=O)c1csnn1)C1CC1 (configuration not stated) | -6.88
66 | CC1(C)CC(=O)c2c(O)cc(OCc3ccc([N+](=O)[O-])cc3)cc2O1 | 8.3
67 | COC(=O)c1ccc(COc2cc(O)c3c(c2)OC(C)(C)CC3=O)cc1 | 20.4
68 | N=C(c1ccc([N+](=O)[O-])cc1)N1CCCCC1 | 8.06
69 | O=C1CCN(Cc2ccccc2)CCN1CCSc1ccccc1 | -0.68

Row | SMILES | inhibition [%]
70 | CCOc1ccccc1N(CC(=O)Nc1ccc2c(c1)OCO2)S(C)(=O)=O | -15.7
71 | O=C(Nc1cc(-c2nc3ncccc3o2)ccc1Cl)c1ccc([N+](=O)[O-])o1 | -1.99
72 | COc1ccc(C(=O)Nc2cccc(-c3nc4ncccc4o3)c2C)cc1 | 2.93
73 | COc1ccc(N2C(=O)C3C4c5ccccc5C(C=Nc5ccc(C)cc5C)(c5ccccc54)C3C2=O)cc1 (configuration not stated) | 36.6
74 | COc1ccc(N2C(=O)C3C(C2=O)C3(c2ccccc2)c2ccccc2)cc1 (configuration not stated) | 1.86
75 | Cn1c(=O)c2c(nc3n2CC(O)CN3c2ccc(O)cc2)n(C)c1=O (configuration not stated) | -2.83
76 | CCc1cccc2c(C(=O)COC(=O)c3ccc(O)cc3)c[nH]c12 | -5.92
77 | CCc1cccc2c(C(=S)N3CCOCC3)c[nH]c12 | 3.01
78 | CCc1cccc2c(C(=O)COC(=O)c3ccccc3)c[nH]c12 | 0.69
79 | CCc1cccc2c(=O)c(C(=O)NCCN3CCOCC3)c[nH]c12 | -3.32
80 | O=C(NCc1ccccc1)c1cccc(Br)n1 | 2.81
81 | CC(C)n1cc(CNC(=O)C2CCC(=O)N(Cc3ccccc3F)C2)cn1 (configuration not stated) | 5.12
82 | O=C(OCc1ccc([N+](=O)[O-])cc1)C1CC(=O)N(Cc2ccccc2)C1 (configuration not stated) | 6.8
83 | COCCN(C(=O)c1cccc(N2C(=O)CCC2=O)c1)c1nc(-c2ccc([N+](=O)[O-])cc2)cs1 | 31.4
84 | Cc1cc(C)n(CCC(=O)N=Nc2c(O)[nH]c3ccccc23)n1 | 3.85
85 | CCC1CCCCN1CCCNC(=O)CSc1nc2nc(C)c(Cc3ccccc3Cl)c(C)n2n1 (configuration not stated) | 4.72
86 | Cc1ccc(N2CCN(/N=C/C(Cl)=C/c3ccccc3)CC2)cc1 | 4.03
87 | COc1ccccc1N1CCN(/N=C\c2ccccc2)CC1 | 4.03
88 | O=C(Nc1ccc2c3c(cccc13)CC2)c1cccc([N+](=O)[O-])c1 | -7.19
89 | Cc1c(C(=O)Nc2ccc3c4c(cccc24)CC3)cccc1[N+](=O)[O-] | 27.6
90 | COc1ccc(-c2cc(C)no2)cc1S(=O)(=O)N1CCN(C(=O)c2ccco2)CC1 | -7.17
91 | CC(C)Cc1ccc(C(C)C(=N)N)cc1 (configuration not stated) | 6.85
92 | COc1ccc(CCN=C(N)C(C)c2ccccc2)cc1OC (configuration not stated) | -10.7
